The values that follow come from the supplement of paper PMC8728848.

The entries come from a sample that favours the strongest signals as a whole.

Holding throughout (assay): glycan array binding signal (z-score within array); higher = stronger binding
What all share (details): glycan notation: IUPAC condensed, linker removed

Assay [1] has as its target Gal(b1-3)GalNAc(b1-4)[Neu5Gc(a2-3)]Gal(b1-4)Glc. In short, it runs like this:
(§1)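 The binding signal is a Z-score computed within each array and averaged over linkers. Arrays of the same protein sequence at different concentrations or buffers were also averaged together. Data originate from 3228 arrays in the Consortium for Functional Glycomics database, kept only where the protein sequence was available.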

In another assay the target is Neu(a2-3)Gal(b1-4)Glc. In short, it runs like this:
as §1

A further assay concerns the target Neu(a2-6)Gal(b1-4)Glc. In short, it runs like this:
as §1

Assay [2] deals with Neu5Ac(a2-3)Gal(b1-3)GalNAc(b1-4)Gal(b1-4)Glc. In short, it runs like this:
as §1

For assay [3], the target named is Neu5Ac(a2-3)Gal(b1-3)GlcNAc(b1-3)[Fuc(a1-3)[Gal(b1-4)]GlcNAc(b1-6)]Gal(b1-4)Glc. In short, it runs like this:
as §1

The target in assay [4] is Neu5Ac(a2-3)Gal(b1-4)[Fuc(a1-3)]GlcNAc6S(b1-3)Gal(b1-4)Glc. In short, it runs like this: as §1
Assay [5] deals with Neu5Ac(a2-3)Gal6S(b1-4)[Fuc(a1-3)]GlcNAc6S(b1-3)Gal(b1-4)Glc. In short, it runs like this: as §1
The target of assay [6] is Neu5Ac(a2-6)Gal(b1-4)GlcNAc(b1-3)[Neu5Ac(a2-6)Gal(b1-4)GlcNAc(b1-6)]Gal(b1-4)Glc. In short, it runs like this: as §1
Assay [7] has as its target Neu5Ac(a2-9)Neu5Ac(a2-3)Gal(b1-4)Glc. In short, it runs like this: as §1
A further assay has as its target Neu5Gc(a2-3)Gal(b1-4)Glc. In short, it runs like this:
as §1

The target in assay [8] is Gal(b1-3)GalNAc(b1-4)[Neu5Ac(a2-3)]Gal(b1-4)Glc. In short, it runs like this: as §1
In assay [9] the target is Gal(b1-3)GlcNAc(b1-3)Gal(b1-4)Glc. In short, it runs like this: as §1
For assay [10], the target named is Neu(a2-3)Gal6S(b1-4)[Fuc(a1-3)]GlcN(b1-3)Gal(b1-4)Glc. In short, it runs like this: as §1
The target of assay [11] is Neu5Ac(a2-3)Gal(b1-4)[Fuc(a1-3)]GlcNAc(b1-3)Gal(b1-4)Glc. In short, it runs like this: as §1
Assay [12] deals with Neu5Ac(a2-3)Gal6S(b1-4)[Fuc(a1-3)]GlcNAc(b1-3)Gal(b1-4)Glc. In short, it runs like this: as §1
The target of assay [13] is Neu5Ac(a2-8)Neu5Ac(a2-8)Neu5Ac(a2-8)Neu5Ac(a2-8)Neu5Ac(a2-8)Neu5Ac(a2-8)Neu5Ac. In short, it runs like this: as §1
For assay [14], the target named is Neu5Ac(a2-8)Neu5Ac(a2-8)Neu5Ac(a2-8)Neu5Ac(a2-8)Neu5Ac(a2-8)Neu5Ac(a2-8)Neu5Ac(a2-8)Neu5Ac(a2-8)Neu5Ac. In short, it runs like this:
as §1

In assay [15] the target is Neu5Ac(a2-8)Neu5Ac(a2-8)Neu5Ac(a2-8)Neu5Ac(a2-8)Neu5Ac(a2-8)Neu5Ac(a2-8)Neu5Ac(a2-8)Neu5Ac(a2-8)Neu5Ac(a2-8)Neu5Ac(a2-8)Neu5Ac. In short, it runs like this:
as §1

For assay [16], the target named is Neu5Ac9Ac(a2-6)Gal(b1-4)GlcNAc. In short, it runs like this: as §1

B1: MIC13 (Toxoplasma gondii), A0A125YWL1 (protein)
chain: IQLRQHRNGLGVEQSFVSEETDIVGGRISSLQAELDSYCHNRYKQLCDGGNKKFCDKTGVARYGTGIQSQQTAEWRCYFAEVLKPSGRKVQCVDDCGNYFPCLGVVDPNDTFHATAHNQILNFIKDGVEKHCSPFQMAGNNYCQGVLADTVARKDTGTASQKAKAWRCYKKDSLTYEARSICVDNCGGEIECPGGRSETSGELLSQHYTREKELQKVIESQSAPCHDACVATPINPPICADTESLLQSTKRSRAQRFIDDACQKLFNCHCKKDKKFCTTVVARKDRGRAGSQNDAEWRCYSLEELDFQKTNPSCIDECGNELPCQGAVPEESTHHITWTKLPSKIDEATQKFCTERQRAANDYCASEFADSLARYGPGAGDQTSQFRCIKKAAMRADAEGQCADSCKGTETCGGGRSRLDGPLSVDDVLNAHEGISEAMKSASTEC
As for B1, the “glycan array binding signal (z-score)” value in [1] was -0.151; in the assay with Neu(a2-3)Gal(b1-4)Glc, -0.234; with Neu(a2-6)Gal(b1-4)Glc, -0.287; in assay [2] it was -0.287; in assay [3], -0.243; in [4] it was 0.435. Also, the “glycan array binding signal (z-score)” value in [5] was 2.31; in assay [6] it was -0.287; in assay [7] it was 8.12; with Neu5Gc(a2-3)Gal(b1-4)Glc it was -0.038.

B2: MIC1 (Neospora caninum), Q8WRS0 (protein)
chain: AGAKTYGEASQPSASARSLQGALDTWCQEVFKKLCDDGYSKMCIPANQVVARQGLGRKDQQKLVWRCYDSAAFLAEGDENNVLSCVDDCGVSIPCPGGVDRDNSTHATRHDELSQLIKEGVVRYCSGFQAAANSYCNKRYPGTVARKSKGFGHKEPVKWRCYKPESLLFSVFSECVSNCGTTWSCPGGRLGTATNLDKKHFTDESGILQALTSVPKACPVGLVCLPRDQNPPACLDDNGNVPE
As to B2, the “glycan array binding signal (z-score)” value in assay [8] is -0.344; in assay [9] it was -0.441; with Neu(a2-3)Gal(b1-4)Glc, -0.422; in assay [10], -0.441; in [11] it was -0.359; in assay [4] it was 0.848. The “glycan array binding signal (z-score)” value was 6.08 in [12]; 4.92 in assay [5]; 0.538 in assay [13]; -0.166 in assay [14]; -0.291 in [15]; -0.428 in [16].
